Among all 48,000 compounds or so, about 13,000 (27%) showed an effect of 50% or more. Some of the results follow.

The subject of this assay is Wolbachia pipientis. The assay can be described thus: Anti-Wolbachia Cell-Based Screen. The class given is functional. Also on record: scale not given: in the data most compounds retested in dose-response had high values. The conditions noted are these: 5 µM.
For the compound `CCc1n[nH]c(C2CN(Cc3nnc(C4CC4)n3C)CCO2)n1` (centres undefined), the “Percent Effect” value is -1.784%. The same measure for `CSCCCN1CCn2nc(CNC(C)=O)cc2C1`: -21.5%. For the compound `COCCC(=O)N(C)Cc1nc(C(F)(F)F)cs1`, the “Percent Effect” value was determined as 98.57%. Regarding `CC(C)c1cc(COCCC(=O)O)no1`, the “Percent Effect” value is given as 121.8%.

Consider `CCC(C)(CC(=O)OC)NC(=O)c1cccc(F)c1F` (centres undefined), for which the “Percent Effect” value is 0.5787%. Regarding `C=C/C=c1\c(=C/C)oc2c(NCc3ccccc3)ncnc12`, the “Percent Effect” value is on record as 107.1%. For `CN1CCCC(C(=O)N2CCC(Oc3ccc(C#N)cn3)CC2)C1` (centres undefined), the “Percent Effect” value amounted to 3.335%. The same measure for `CC(C)c1nc(O)c2nnn(C[C@H]3CCCN(Cc4cccs4)C3)c2n1`: 127.4%; for `O=C(O)C(F)(F)F.O=C(O)C(F)(F)F.c1coc(CN2CCCC3(COCCN(Cc4c[nH]nn4)C3)C2)c1` (centres undefined): -3.131%; for `CC(C)C(C)NC(=O)Nc1ccccc1CN1CCOCC1` (centres undefined): -2.62%. The same measure for `COC(=O)NCC(=O)N1CCC(c2nc3cc(F)ccc3[nH]2)CC1`: -27.28%; for `Cc1nnc(C(C)Nc2cccc(COCCOC(C)C)c2)o1` (centres undefined): -13.05%; for `CC1(C)[C@H](Cc2cc(CO)on2)C[C@@H]1N(CC1CC1)CC1CC1`: 3.295%. The same measure for `CCOCc1ccccc1NC(=O)NC1CCN(c2ncccn2)CC1`: 3.518%. Take `O=C(N1CCOCC1)N1CCN(c2ccc(Cl)nn2)C(=O)C1`: the “Percent Effect” value is given as 98.36%. Regarding `Fc1ccc(CN2CCCC(Cn3cncn3)C2)c2ncccc12` (centres undefined), the “Percent Effect” value was 0.09463%.

Consider `COCCN1CCc2c(c(COc3cccnc3)nn2C)C1.O=C(O)C(F)(F)F.O=C(O)C(F)(F)F`, for which the “Percent Effect” value is 96.91%.

Regarding `Cc1ccc2[nH]c(CN(C)c3cc(CN)nc(C)n3)nc2c1`, the “Percent Effect” value came to -0.384%. The same measure for `CCN(CC)C1COc2c(cc(Br)c(C)c2C)C1=O` (centres undefined): 131.7%; for `CCN1CCC12CCN(C(=O)c1ccsc1)C2.O=C(O)C(F)(F)F` (centres undefined): -5.276%; for `Cc1ccoc1C(=O)N1CCO[C@H]2[C@H](OCC3CCOCC3)CC[C@@H]21`: -7.099%. Take `Cc1cnc2n(c1=O)C(CC(=O)NCc1ccc(Cl)cc1)CS2` (centres undefined): the “Percent Effect” value worked out at 120.8%.

In the case of `N#Cc1cn(C2CC2)c(=O)n(Cc2noc(-c3ccsc3)n2)c1=O`, the “Percent Effect” value is given as -8.2%. The same measure for `CC(C)N(C)S(=O)(=O)c1ccc2c(c1)CCN(C(=O)c1cnccn1)C2`: 109.6%; for `CSCCC(C)NC(=O)c1cccc(-c2n[nH]c(C)n2)c1` (centres undefined): -6.222%; for `CN(CCc1ccc2c(c1)CCO2)CC1CCS(=O)(=O)C1` (centres undefined): 6.378%. As for `CCCC(=O)N1CCCCC1c1nc(N(C)C)ncc1-c1cc(C)no1` (centres undefined), the “Percent Effect” value turned out to be 132.6%. For the compound `COCCO[C@@H]1CCN(C(=O)c2ccc(C)o2)[C@@H]1Cc1cccnc1.O=C(O)C(F)(F)F`, the “Percent Effect” value is 18.38%. The same measure for `Cc1nn(C)c2c(NCc3ccccc3F)nc(C3CC3)nc12`: -10.39%; for `CCOCCNC(=O)c1cc(Br)c2c(c1)OCCO2`: -10.75%; for `Cc1nc(CN2CCC3(CCN(Cc4cnn(C)c4)CC3)C2=O)cs1.O=C(O)C(F)(F)F.O=C(O)C(F)(F)F`: 102.9%. The same measure for `FC(F)(F)c1ccc(-c2c[nH]c([C@@H]3COCCN3)n2)cc1`: -4.53%.

As for `O=C(C1CC1)N1CCCN(c2ncnc3c2CCNCC3)CC1`, the “Percent Effect” value is on record as -5.367%. Consider `O=C(O)C(F)(F)F.O=C(O)C(F)(F)F.O[C@@H]1CCN(CC2CCOC2)[C@H]1Cc1cccnc1` (some centres undefined), for which the “Percent Effect” value is 3.217%. For `CC(C)c1cc(NC(CO)CO)n2nccc2n1`, the “Percent Effect” value was 17.2%.

On to `CC(C)c1nnc(NC(=O)NC2CCOc3ccccc32)s1` (centres undefined), for which the “Percent Effect” value is -12.43%. With `Cc1cnc(N2CCC3(C2)CN(S(=O)(=O)C2CC2)C3)nc1`, the “Percent Effect” value is -23.78%. As to `CN(Cc1nccn1C)C1CCCN(CCCc2ccccc2)C1` (centres undefined), the “Percent Effect” value is recorded as 7.706%. For the compound `CCN(CC)C(=O)c1ccc(Cl)c(NC(=O)c2cc[nH]n2)c1`, the “Percent Effect” value was 48.61%. The same measure for `Nc1nccc(N2CCC(Cc3ccccc3Cl)(C(=O)O)CC2)n1`: -23.92%; for `Cc1ccc(N2CCCC(N(C)Cc3noc(C4CC4)n3)C2)nn1` (centres undefined): -34.27%.

As to `Cc1nn(C)c(N(C)C)c1CNCc1cccnc1N1CCOCC1`, the “Percent Effect” value was determined as 75.62%. The same measure for `CCn1cc(CN2CCCN(C(=O)CCc3nccs3)CC2)cn1`: 73.27%.

`CCc1ncc2c(n1)CN(CC(=O)N1CCc3sccc3C1)CC2`: the “Percent Effect” value is reported as 0.7848%. The same measure for `CN(C)CCNC(=O)CNC(=O)N1CCc2c([nH]c3ccc(Cl)cc23)C1`: 31.1%. On to `CCOCc1ccccc1NC(=O)NCC(C)(O)c1cc(C)oc1C` (centres undefined), for which the “Percent Effect” value was -7.22%. Consider `CCN1CCN(C[C@@H]2CN(c3ncc(Cl)cc3Cl)C[C@@H]2CO)CC1`, for which the “Percent Effect” value is reported as -5.198%.

Consider `COc1ccc(NC(=O)N2CCCCC2c2ncc[nH]2)cc1` (centres undefined), for which the “Percent Effect” value came out at 18.67%. The same measure for `CCC(CC(=O)Nc1ccc2c(c1)CC(=O)N2)c1ccccc1` (centres undefined): 3.416%; for `Cc1nc(=O)c2ccccc2n1C1=CCN(CC(=O)N2CCCC2)CC1`: 121.3%; for `CC(=O)Nc1nc(CN2CCCC2Cn2cc(C)cn2)cs1` (centres undefined): -0.668%.

Regarding `COCCCNS(=O)(=O)c1cc(C)sc1C`, the “Percent Effect” value was determined as 1.598%.

As for `O=C(O)C(F)(F)F.O=C(c1cnccn1)N1CCCC2(CCN(Cc3ccsc3)CC2)C1`, the “Percent Effect” value was 106.6%. Turning to `O=C(COc1ccccc1N1CCCC1)N1CCN[C@H]2CS(=O)(=O)C[C@H]21`, the “Percent Effect” value is recorded as -3.795%. In the case of `CCOCCNC(=O)c1cnc(Sc2nccn2C)c(Cl)c1`, the “Percent Effect” value amounted to 13.89%.

With `Cc1ccc(C(=O)NCCC2CN(C3CCCC3)CCO2)c(C)c1` (centres undefined), the “Percent Effect” value was determined as 105.7%. The same measure for `N#CCCN(Cc1ccco1)C(=O)CCCc1ccccc1`: 9.287%; for `CCc1noc(C)c1C(=O)NCc1cc[nH]n1`: -9.348%; for `CNC(=O)[C@@H](c1ccccc1F)N1CCC[C@H]1C(=O)NC1CCOCC1.Cl`: 3.155%. The same measure for `Cc1cc(C)n(CC(=O)Nc2cc(-c3ccncc3)[nH]n2)n1`: 0.2765%. The same measure for `NCC1CCN(c2cnn(CCCn3cccn3)c(=O)c2)CC1`: 3.68%; for `CCc1c(C)nc(C)nc1N1C[C@@H](CN(C)CCN(C)C)[C@@H](CO)C1`: 17.56%; for `Cc1nc2cc(C(=O)N3CCCC(n4cncn4)C3)ccc2n1C` (centres undefined): -4.268%. On to `O=C(Cc1ccc2c(c1)CCCC2)NCCc1ccccn1`, for which the “Percent Effect” value is 0.3571%.

Source of the values: ChEMBL document CHEMBL3988442, “University of Dundee, Small-Polar-MMV Screening Library” (2021).
